PubChem BioAssay (EPA / NIEHS)
The source made the active and inactive calls. Rule for the calls: active = hit-call score of the fitted dose curve at least 0.9, where 1 is the maximum; inactive = score below 0.9.

Tests used:
[1] = ATG_RORE_CIS: Attagene CIS-FACTORIAL HepG2 Assay for human RAR-related Orphan Receptor Element (RORE) (AID 2282959); conditions: HepG2 Attagene cis-factorial RORE reporter, mRNA; actives raise or lower the signal
In short: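 Fluorescence intensity of reporter-specific cDNA fragments, separated by capillary electrophoresis, gives the signal. Source: HepG2 liver cells transiently transfected with cis-element reporters and exposed 24 h; DMSO-normalized bidirectional fit.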

[2] = ATG_Sox_CIS: Attagene CIS-FACTORIAL HepG2 Assay for human SRY-box transcription factor (SOX) (AID 2282960); conditions: HepG2 Attagene cis-factorial SOX reporter, mRNA; actives raise or lower the signal
In short: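 After 24 h of chemical treatment, transfected HepG2 reporter cells are lysed for total RNA. Transcript levels come from RT-PCR with labelled primer extension and capillary electrophoresis, analysed bidirectionally versus DMSO.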

[3] = molecular target: Transcription factor Sp1 (Homo sapiens) (UniProt P08047); assay: ATG_Sp1_CIS: Attagene CIS-FACTORIAL HepG2 Assay for human Specificity Protein 1 (Sp1) (AID 2282961); conditions: HepG2 Sp1 cis-reporter transcription, actives raise or lower the signal
Chain of Transcription factor Sp1 (Homo sapiens) (P08047 whole entry, looked up): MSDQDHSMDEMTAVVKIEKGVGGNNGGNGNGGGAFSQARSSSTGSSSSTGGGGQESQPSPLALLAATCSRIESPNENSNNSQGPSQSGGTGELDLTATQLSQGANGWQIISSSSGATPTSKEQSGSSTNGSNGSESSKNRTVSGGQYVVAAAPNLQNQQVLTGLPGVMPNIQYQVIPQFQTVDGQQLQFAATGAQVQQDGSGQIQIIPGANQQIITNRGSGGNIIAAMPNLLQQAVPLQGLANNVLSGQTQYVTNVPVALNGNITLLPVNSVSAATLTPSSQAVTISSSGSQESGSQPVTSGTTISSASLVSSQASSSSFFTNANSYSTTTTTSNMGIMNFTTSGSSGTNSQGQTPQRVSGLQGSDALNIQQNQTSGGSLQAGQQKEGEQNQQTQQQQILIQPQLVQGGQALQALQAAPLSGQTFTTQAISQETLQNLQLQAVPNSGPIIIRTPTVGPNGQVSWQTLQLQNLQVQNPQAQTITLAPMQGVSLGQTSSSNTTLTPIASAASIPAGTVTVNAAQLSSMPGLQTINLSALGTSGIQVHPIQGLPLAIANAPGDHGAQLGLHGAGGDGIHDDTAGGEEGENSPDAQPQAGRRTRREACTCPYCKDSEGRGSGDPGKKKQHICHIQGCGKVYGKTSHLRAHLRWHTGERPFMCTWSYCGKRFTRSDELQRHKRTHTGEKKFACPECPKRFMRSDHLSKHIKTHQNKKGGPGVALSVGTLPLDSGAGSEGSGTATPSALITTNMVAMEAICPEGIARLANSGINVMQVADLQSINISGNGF
In short: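 Sp1-driven reporter mRNA, read as capillary electrophoresis fluorescence after RT-PCR, in transiently transfected HepG2 cells dosed for 24 h; signal change in either direction relative to DMSO.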

[4] = ATG_SREBP_CIS: Attagene CIS-FACTORIAL HepG2 Assay for human Sterol Regulatory Element Binding (SREBP) (AID 2282962); conditions: HepG2 Attagene cis-factorial SREBP reporter, mRNA; actives raise or lower the signal
In short: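 In this cis-format assay, HepG2 liver cells express reporters controlled by promoter elements responsive to native transcription factors. Exposure lasts 24 h; reporter mRNA fluorescence from capillary electrophoresis gives the signal, fitted bidirectionally against DMSO.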

[5] = molecular target: Signal transducer and activator of transcription 3 (Homo sapiens) (UniProt P40763); assay: ATG_STAT3_CIS: Attagene CIS-FACTORIAL HepG2 Assay for human Signal Transducer and Activator of Transcription 3 (STAT3) (AID 2282963); conditions: HepG2, Attagene cis-factorial STAT3 reporter transcription; actives raise or lower the signal
Chain of Signal transducer and activator of transcription 3 (Homo sapiens) (P40763 whole entry, looked up): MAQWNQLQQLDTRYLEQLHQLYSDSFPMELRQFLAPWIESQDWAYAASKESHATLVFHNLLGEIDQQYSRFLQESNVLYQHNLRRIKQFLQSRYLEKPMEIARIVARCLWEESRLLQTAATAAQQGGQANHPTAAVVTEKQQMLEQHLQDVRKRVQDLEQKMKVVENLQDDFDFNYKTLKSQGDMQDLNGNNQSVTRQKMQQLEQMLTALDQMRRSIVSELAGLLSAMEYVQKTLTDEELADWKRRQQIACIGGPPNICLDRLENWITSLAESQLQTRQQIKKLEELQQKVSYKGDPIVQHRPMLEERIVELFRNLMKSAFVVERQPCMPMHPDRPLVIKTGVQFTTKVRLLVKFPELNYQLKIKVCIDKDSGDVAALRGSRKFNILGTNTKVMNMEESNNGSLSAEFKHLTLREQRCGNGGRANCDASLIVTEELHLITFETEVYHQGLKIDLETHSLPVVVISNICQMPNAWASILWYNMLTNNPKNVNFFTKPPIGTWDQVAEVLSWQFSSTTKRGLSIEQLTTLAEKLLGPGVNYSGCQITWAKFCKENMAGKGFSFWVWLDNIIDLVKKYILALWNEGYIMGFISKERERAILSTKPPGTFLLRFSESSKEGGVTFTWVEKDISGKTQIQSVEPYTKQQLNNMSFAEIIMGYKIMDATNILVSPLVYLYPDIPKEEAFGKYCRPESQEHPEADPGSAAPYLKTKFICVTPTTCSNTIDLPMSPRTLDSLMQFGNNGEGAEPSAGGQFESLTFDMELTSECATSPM
In short: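 Readout is reporter transcript quantified by RT-PCR and capillary electrophoresis, with 6-FAM primer extension and HpaI digestion. Total RNA is taken 24 h after dosing transiently transfected HepG2 carrying cis-regulated reporter units. Bidirectional fit against DMSO.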

[6] = ATG_TA_CIS: Attagene CIS-FACTORIAL HepG2 Assay for human TA Basal Promoter (AID 2282964); conditions: HepG2 Attagene CIS-factorial TA basal promoter reporter; actives raise or lower the signal
In short: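 Transfected HepG2, 24 h compound exposure; RNA → RT-PCR → FAM primer extension → HpaI cut → CE fluorescence. Gain/loss-of-signal fitted against DMSO negative control. Background-control readout.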

[7] = ATG_TCF_b_cat_CIS: Attagene CIS-FACTORIAL HepG2 Assay for human T-Cell-Factor with beta-catenin (TCF/b-cat) (AID 2282965); conditions: HepG2 TCF/beta-catenin cis-reporter transcription, actives raise or lower the signal
In short: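 Measured: reporter mRNA in HepG2 transiently transfected with cis-promoter reporter units, 24 h after chemical addition. Fitting was bidirectional, DMSO as negative control.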

[8] = ATG_TAL_CIS: Attagene CIS-FACTORIAL HepG2 Assay for human TAL Basal Promoter (AID 2282966); conditions: HepG2 Attagene cis-factorial TAL promoter reporter; actives raise or lower the signal;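 note: background control endpoint measuring basal TAL promoter reporter mRNA not a specific factor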
In short: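 After 24 hours of chemical exposure, transfected HepG2 cells yielded RNA that was converted to 6-FAM-labelled, HpaI-digested reporter fragments for capillary electrophoresis. Values derive from bidirectional fitting against DMSO controls.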

[9] = ATG_TGFb_CIS: Attagene CIS-FACTORIAL HepG2 Assay for human Transforming Growth Factor (TGF) (AID 2282967); conditions: HepG2 Attagene CIS TGFb reporter, mRNA transcription; actives raise or lower the signal
In short: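 Readout: fluorescently labeled reporter cDNA fragments resolved by capillary electrophoresis after RT-PCR. Transfected HepG2 cells dosed for 24 h; endogenous TF activity at TGFB1-linked cis element; gain or loss fitted relative to DMSO.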

Compound | outcome [1] | outcome [2] | outcome [3] | outcome [4] | outcome [5] | outcome [6] | outcome [7] | outcome [8] | outcome [9] | AC50 [4] | AC50 [9] | AC50 [3] | AC50 [6] | AC50 [2] | AC50 [7] | AC50 [1]
CC(C)C(C)(N)C#N (stereo not drawn) | inactive | inactive | inactive | inactive | inactive | inactive | inactive | inactive | inactive | – | – | – | – | – | – | –
FC(F)OCC(F)(F)C(F)(F)F | inactive | inactive | – | inactive | inactive | inactive | inactive | inactive | inactive | – | – | – | – | – | – | –
Nc1ccc(-c2ccccc2)cc1 | inactive | inactive | – | inactive | inactive | inactive | inactive | inactive | inactive | – | – | – | – | – | – | –
CCOC(=O)CCN(SN(C)C(=O)Oc1cccc2c1OC(C)(C)C2)C(C)C | inactive | inactive | – | – | inactive | inactive | inactive | inactive | inactive | 100 µM (active) | – | – | – | – | – | –
Cc1cc(C(F)(C(F)(F)F)C(F)(F)F)ccc1NC(=O)c1cccc(I)c1C(=O)NC(C)(C)CS(C)(=O)=O | inactive | inactive | – | inactive | inactive | inactive | inactive | inactive | inactive | – | – | – | – | – | – | –
CCCCCCCCBr | inactive | inactive | inactive | inactive | – | inactive | inactive | inactive | inactive | – | – | – | – | – | – | –
CCOC(=O)C(SP(=S)(OC)OC)c1ccccc1 (stereo not drawn) | inactive | inactive | inactive | inactive | inactive | inactive | inactive | inactive | inactive | – | – | – | – | – | – | –
O=C1C[C@@H]2OCC=C3CN4CC[C@]56c7ccccc7N1[C@H]5[C@H]2[C@H]3C[C@H]46 | inactive | inactive | inactive | inactive | – | inactive | inactive | inactive | inactive | – | – | – | – | – | – | –
O=C(CBr)c1ccc(O)cc1 | inactive | inactive | inactive | inactive | inactive | inactive | inactive | inactive | inactive | – | – | – | – | – | – | –
O=C(Cl)OCCOCCOC(=O)Cl | inactive | inactive | inactive | inactive | inactive | inactive | – | inactive | inactive | – | – | – | – | – | – | –
N#CS | inactive | inactive | inactive | inactive | inactive | inactive | inactive | inactive | inactive | – | – | – | – | – | – | –
OC[C@@H](O)[C@H]1O[C@@H]2O[C@H](C(Cl)(Cl)Cl)O[C@@H]2[C@H]1O | inactive | inactive | inactive | inactive | inactive | inactive | inactive | inactive | inactive | – | – | – | – | – | – | –
CCOc1ccc(N)cc1 | inactive | inactive | – | inactive | inactive | inactive | inactive | – | inactive | – | – | – | – | – | – | –
O=C(Cc1ccccc1)OCCc1ccccc1 | inactive | inactive | inactive | inactive | – | inactive | – | – | – | – | 115 µM (active) | – | – | – | – | –
OCC(c1ccc(Cl)cc1)c1ccc(Cl)cc1 | inactive | inactive | – | – | inactive | – | inactive | inactive | inactive | 60.9 µM (active) | – | 53.2 µM (active) | 60.7 µM (active) | – | – | –
Fc1cccc(Cl)c1CCl | inactive | – | – | inactive | inactive | inactive | – | – | inactive | – | – | 65.3 µM (active) | – | 100 µM (active) | 100 µM (active) | –
Cc1cc(Cl)ccc1N | inactive | inactive | inactive | inactive | inactive | inactive | – | inactive | inactive | – | – | – | – | – | – | –
COP(=S)(OC)Oc1cc(Cl)c(I)cc1Cl | – | – | – | – | inactive | inactive | – | inactive | inactive | 37.3 µM (active) | – | 33.4 µM (active) | – | 33.4 µM (active) | 48.6 µM (active) | 15 µM (active)
Oc1cc(Cl)c(Cl)cc1Cl | – | inactive | – | – | – | inactive | inactive | inactive | inactive | 136 µM (active) | – | 58.2 µM (active) | – | – | – | 46.2 µM (active)
O=S1OC[C@@H]2[C@H](CO1)[C@]1(Cl)C(Cl)=C(Cl)[C@@]2(Cl)C1(Cl)Cl (stereo partly drawn) | inactive | inactive | inactive | inactive | inactive | inactive | inactive | inactive | inactive | – | – | – | – | – | – | –
C=CC(=O)OCC(COC(=O)C=C)(COC(=O)C=C)COC(=O)C=C | – | inactive | – | inactive | inactive | inactive | – | inactive | inactive | – | – | – | – | – | 8.6 µM (active) | 8.19 µM (active)
COC(F)(C(F)(F)C(F)(F)F)C(F)(C(F)(F)F)C(F)(F)F (stereo not drawn) | inactive | inactive | – | inactive | – | inactive | inactive | inactive | inactive | – | – | – | – | – | – | –
C[N+](C)(C)Cc1ccccc1 | – | inactive | inactive | inactive | inactive | inactive | inactive | inactive | inactive | – | – | – | – | – | – | –
CCCCS(=O)(=O)Cl | – | inactive | inactive | inactive | inactive | inactive | inactive | – | inactive | – | – | – | – | – | – | –
CCCCCCCCCCCCCl | – | inactive | inactive | inactive | inactive | inactive | inactive | inactive | inactive | – | – | – | – | – | – | –
O=S(=O)(F)C(F)(F)C(F)(F)C(F)(F)C(F)(F)F | – | inactive | inactive | inactive | inactive | inactive | inactive | – | inactive | – | – | – | – | – | – | –
Brc1ccc(Oc2c(Br)cc(Br)cc2Br)c(Br)c1 | – | inactive | inactive | inactive | inactive | inactive | inactive | inactive | inactive | – | – | – | – | – | – | –
O=C1C=CC(=O)c2ccccc21 | – | inactive | inactive | inactive | inactive | inactive | inactive | – | inactive | – | – | – | – | – | – | –
CCCCN(CCCC)C(=S)S | – | – | inactive | – | inactive | inactive | – | inactive | inactive | 128 µM (active) | – | – | – | 50.1 µM (active) | 166 µM (active) | –
